Records with an inconclusive call do not appear. The source made the active and inactive calls. Unless noted, calls come from the whole dose curve; as a rule, active = well fitted inhibition curve with a large enough effect; inconclusive = small, poorly fitted or top-dose-only effect; inactive = flat fitted curve, though single readings scatter.

The nature of assay [1]: qHTS drug screen for cell cycle checkpoint inhibitors in PARPi-resistant BRCA-mutant ovarian cancer cell lines. (AID 1963452; calls by dose curve). Particulars: PEO1/OlaR viability, CellTiter-Glo luminescence, 96 h, stronger effect = lower value. The essentials:
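PEO1, PEO4 and PEO1/OlaR ovarian cancer cells, 600 per well, exposed 96 h at 37C to a dilution series. Viability read by CellTiter-Glo luminescence, normalized to DMSO and empty wells; activity summarized as Z-AUC.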
In general terms: In qHTS, concentration-response curves come from the screen itself.

A short description of assay [2]: qHTS profiling for inhibitors of Plasmodium falciparum proliferation (AID 504749).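 For activity, negative = inhibition: 0% = DMSO vehicle and full inhibition = artemisinin control.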 For all read-outs here: nearly all actives have a fitted effect of over 60% in size. Note: potency is the fitted concentration of half-maximal effect. Particulars: P. falciparum in erythrocytes, SYBR Green DNA, 72 h; for activity, negative = inhibition: at 28.7 µM (top of the series). The method in brief: (§1)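 Parasite proliferation within erythrocytes, 72 h exposure. Endpoint: SYBR Green I fluorescence after overnight lysis at room temperature. Controls: 0.29 uM artemisinin, DMSO.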

For a further assay, the system named is 3D7. The description is as above. Particulars: P. falciparum in erythrocytes, SYBR Green DNA, 72 h; series mostly up to 28.7 µM. The method in brief: as §1
For a further assay, the system named is 7G8. The description is as above. Particulars: P. falciparum in erythrocytes, SYBR Green DNA, 72 h; series mostly up to 28.7 µM. The method in brief:
as §1

For the next assay, the system named is AA1029. The assay is described as above. Particulars: P. falciparum in erythrocytes, SYBR Green DNA, 72 h; series mostly up to 28.7 µM. The method in brief:
as §1

In another assay the test system is AS120. Described as above. Particulars: P. falciparum in erythrocytes, SYBR Green DNA, 72 h; series mostly up to 28.7 µM. The method in brief:
as §1

Another assay has as its system ATS189. Described as above. Particulars: P. falciparum in erythrocytes, SYBR Green DNA, 72 h; series mostly up to 28.7 µM. The essentials: as §1
The test system of the next assay is ATS95. The description is as above. Particulars: P. falciparum in erythrocytes, SYBR Green DNA, 72 h; series mostly up to 28.7 µM. The method in brief: as §1
Another assay deals with C2A. The assay is described as above. Particulars: P. falciparum in erythrocytes, SYBR Green DNA, 72 h; series mostly up to 28.7 µM. The method in brief: as §1
For the next assay, the system named is CP185. The description is as above. Particulars: P. falciparum in erythrocytes, SYBR Green DNA, 72 h; series mostly up to 28.7 µM. The method in brief: as §1
In another assay the test system is CP191. The description is as above. Particulars: P. falciparum in erythrocytes, SYBR Green DNA, 72 h; series mostly up to 28.7 µM. The method in brief: as §1
The next assay concerns CP194. Described as above. Particulars: P. falciparum in erythrocytes, SYBR Green DNA, 72 h; series mostly up to 28.7 µM. The method in brief:
as §1

A further assay concerns CP201. Described as above. Particulars: P. falciparum in erythrocytes, SYBR Green DNA, 72 h; series mostly up to 28.7 µM. The method in brief: as §1
The next assay deals with CP203. The assay is described as above. Particulars: P. falciparum in erythrocytes, SYBR Green DNA, 72 h; series mostly up to 28.7 µM. The method in brief:
as §1

Another assay deals with CP211. The description is as above. Particulars: P. falciparum in erythrocytes, SYBR Green DNA, 72 h; series mostly up to 28.7 µM. The method in brief:
as §1

The next assay relates to CP215. Described as above. Particulars: P. falciparum in erythrocytes, SYBR Green DNA, 72 h; series mostly up to 28.7 µM. The method in brief:
as §1

A further assay deals with CP217. The description is as above. Particulars: P. falciparum in erythrocytes, SYBR Green DNA, 72 h; series mostly up to 28.7 µM. The essentials: as §1
For another assay, the system named is CP237. Described as above. Particulars: P. falciparum in erythrocytes, SYBR Green DNA, 72 h; series mostly up to 28.7 µM. The essentials: as §1
The next assay relates to CP192. The description is as above. Particulars: P. falciparum in erythrocytes, SYBR Green DNA, 72 h; series mostly up to 28.7 µM. The method in brief:
as §1

[3] abbreviates: measured here: PEO1 parental Z-AUC.

With `CC1(C)O[C@@H]2C[C@H]3[C@@H]4C[C@H](F)C5=CC(=O)C=C[C@]5(C)[C@H]4[C@@H](O)C[C@]3(C)[C@]2(C(=O)CO)O1`, the Z-AUC in assay [1] is 0.212 (inactive); in [1] (setting [3]), 1.77; in [1] (measured here: PEO4 Z-AUC), 0.487.

As to `COc1c(C)c2c(c(O)c1C/C=C(\C)CCC(=O)O)C(=O)OC2`, the Z-AUC in assay [1] is -0.522 (inactive); in assay [1] (setting [3]) it was -0.0213; in assay [1] (measured here: PEO4 Z-AUC), -0.309. Further, the Potency in assay [2] (parasite line A) was 3.16 µM (active); in assay [2] (parasite line B), 3.55 µM (active); with 3D7 it was 3.55 µM (active); with 7G8, 2.51 µM (active); with AA1029, 2.51 µM (active); in the assay with AS120, 3.16 µM (active). The Potency is 2.51 µM (active) in the assay on ATS189; 3.16 µM (active) in the assay with ATS95; 2.82 µM (active) with C2A; 3.16 µM (active) in the assay on CP185; 2.82 µM (active) in the assay on CP191; 4.55 µM (active) with CP194. In addition, the Potency in the assay on CP201 was 5.73 µM (active); in the assay on CP203, 3.22 µM (active); with CP211 it was 4.55 µM (active); in the assay with CP215, 3.22 µM (active); in the assay with CP217, 2.51 µM (active); with CP237, 3.55 µM (active).

Regarding `CC/C(=C(/CC)c1ccc(O)cc1)c1ccc(O)cc1`, the Z-AUC was -0.318 (inactive) in assay [1], -0.188 in assay [1] (setting [3]) and 0.271 in assay [1] (measured here: PEO4 Z-AUC). For the same molecule, the activity, negative = inhibition in assay [2] (parasite line B) was -19.4% (inactive). In addition, the Potency result with 3D7, in the assay with AA1029, in the assay on AS120, in the assay on ATS95, in the assay on C2A and with CP185 was “inactive” in each case. In addition, the Potency entry in the assay with CP192, in the assay on CP194, in the assay on CP201, in the assay on CP203, in the assay on CP211 and with CP215 was “inactive” each time. Besides, the Potency result with CP217 and in the assay on CP237 was “inactive” in each case.

Turning to `CC(C)(CO)[C@@H](O)C(=O)NCCCO`, the activity, negative = inhibition in [2] (parasite line A) is 10.4% (inactive); in assay [2] (parasite line B), -1.02% (inactive). In addition, the Potency entry in the assay on 3D7, in the assay on 7G8, in the assay with AA1029, in the assay on AS120, in the assay on ATS189 and in the assay with ATS95 was “inactive” each time. For the same molecule, the Potency result in the assay with C2A, in the assay with CP185, in the assay with CP191, in the assay with CP192, in the assay on CP194 and in the assay with CP201 was “inactive” throughout. Moreover, the Potency entry in the assay on CP203, in the assay on CP211, in the assay with CP215, in the assay with CP217 and with CP237 was “inactive” throughout.

For `Nc1ccc(/C=C/c2ccc(N)cc2S(=O)(=O)O)c(S(=O)(=O)O)c1`, the activity, negative = inhibition is -8.57% (inactive) in assay [2] (parasite line A) and 7.68% (inactive) in assay [2] (parasite line B). Besides, the Potency result with 3D7, in the assay with 7G8, in the assay with AA1029, in the assay on AS120, with ATS189 and in the assay on ATS95 was “inactive” in each case. Besides, the Potency result in the assay on C2A, in the assay with CP185, in the assay on CP191, in the assay on CP192, with CP194 and in the assay on CP201 was “inactive” in each case. Besides, the Potency result in the assay on CP203, in the assay on CP211, with CP215, in the assay with CP217 and with CP237 was “inactive” each time.

`COc1cc(NS(C)(=O)=O)ccc1Nc1c2ccccc2nc2ccccc12`: the Z-AUC is -0.779 (inactive) in [1], -1.77 in assay [1] (setting [3]) and -0.818 in [1] (measured here: PEO4 Z-AUC). Also, the Potency was 2 µM (active) in [2] (parasite line A); 3.16 µM (active) in [2] (parasite line B); 2 µM (active) with 3D7; 1.26 µM (active) with 7G8; 3.55 µM (active) with AA1029; 2.24 µM (active) in the assay on AS120. In addition, the Potency in the assay on ATS189 is 3.98 µM (active); in the assay on ATS95 it was 3.55 µM (active); in the assay on C2A it was 1.78 µM (active); in the assay with CP185, 4.47 µM (active); in the assay with CP191, 0.794 µM (active); in the assay with CP192, 5.36 µM (active). Further, the Potency in the assay with CP194 is 4.78 µM (active); with CP201, 5.36 µM (active); in the assay on CP203, 4.26 µM (active); with CP211 it was 4.78 µM (active); with CP215, 3.38 µM (active); in the assay on CP217, 3.16 µM (active). For the same molecule, the Potency with CP237 was 1.58 µM (active).

As to `CC(=O)OCC(=O)[C@@]12N=C(C)O[C@@H]1C[C@H]1[C@@H]3CCC4=CC(=O)C=C[C@]4(C)[C@H]3[C@@H](O)C[C@@]12C`, the Z-AUC was 0.653 (inactive) in assay [1], 1.08 in [1] (setting [3]) and 0.153 in assay [1] (measured here: PEO4 Z-AUC).

For `O=c1[nH]c(=O)n([C@H]2C[C@H](O)[C@@H](CO)O2)cc1C(F)(F)F`, the Z-AUC was -0.642 (inactive) in assay [1], -0.928 in assay [1] (setting [3]) and -0.403 in assay [1] (measured here: PEO4 Z-AUC).

In the case of `Cc1cc2c(cc1CC(=O)c1sccc1S(=O)(=O)Nc1onc(C)c1Cl)OCO2`, the Z-AUC in [1] was 0.64 (inactive); in [1] (setting [3]), 0.98; in assay [1] (measured here: PEO4 Z-AUC) it was 0.661.
